Screens: PubChem, National Center for Advancing Translational Sciences (NCATS)
KB-V1 MDR tox – kills drug-selected multidrug resistant KB-V1 cells; AID 1347076; hit rate 3.4% among 400,000; KB-V1 MDR cells viability, CellTiter-Glo, 72 h; Potency, µM (highest dose often 46.1 µM), hits mostly cytotoxic; further: on the % scale 0 is the no-effect control and ±100 the full control effect; nearly all actives have a fitted effect of over 60% in size
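Readout: CellTiter-Glo luminescence, 10 min after addition. Cells: KB-V1 MDR subline, 72 h at 37 degrees C with compound. Analysis: corrected, normalized data fitted to concentration-effect curves.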
MCF10A rerep – induces DNA re-replication in MCF 10a normal breast cells. MCF 10A DNA re-replication, Hoechst nuclear intensity, 48 h. Potency, µM (top dose mostly 46.1 µM), without a hit: top-dose activity, positive = re-replication, usual class: activators. hit rate 2.9% among 350,000; further: % of control where 0% means no effect; nearly all actives have a fitted effect of over 50% in size
PINK1 modulator – modulators of PINK1 expression. Potency, µM (top dose mostly 76.6 µM), for the others: at the highest dose activation (PINK1 increase), usual class: activators. PINK1 immunofluorescence, high-content cytometry, 24 h. AID 624263. hit rate 0.2% among 410,000; active means well fitted activation curve with a large enough effect; inconclusive means small, poorly fitted or top-dose-only effect; cell line not stated here; further: % of control where 0% means no effect; nearly all actives have a fitted effect of over 65% in size
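PINK1 protein level read as immunofluorescence by microplate cytometer in a fixed, stained stable cell line after 24 h exposure to five compound concentrations, with CCCP as control.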
PTAP TSG101 blk – blocks PTAP/TSG101 interaction to inhibit HIV-1 budding | Fluorescence polarization, FITC-PTAP peptide / Tsg101 binding | Potency, µM (doses to about 115 µM), for inactives: top-dose activity change, negative = inhibition, hits mostly inhibitors | AID 493005 | 340,000 tested, under 10 active; active means well fitted inhibition curve with a large enough effect in the main read-out, with a control signal flat, not every such curve was filed as active; inconclusive means small, poorly fitted or top-dose-only effect, or effect the other way, or a change in a side signal; inactive means no such curve, though single readings can be large or run the other way; further: % of control where 0% means no effect
Target sequence (Q99816 whole entry, looked up): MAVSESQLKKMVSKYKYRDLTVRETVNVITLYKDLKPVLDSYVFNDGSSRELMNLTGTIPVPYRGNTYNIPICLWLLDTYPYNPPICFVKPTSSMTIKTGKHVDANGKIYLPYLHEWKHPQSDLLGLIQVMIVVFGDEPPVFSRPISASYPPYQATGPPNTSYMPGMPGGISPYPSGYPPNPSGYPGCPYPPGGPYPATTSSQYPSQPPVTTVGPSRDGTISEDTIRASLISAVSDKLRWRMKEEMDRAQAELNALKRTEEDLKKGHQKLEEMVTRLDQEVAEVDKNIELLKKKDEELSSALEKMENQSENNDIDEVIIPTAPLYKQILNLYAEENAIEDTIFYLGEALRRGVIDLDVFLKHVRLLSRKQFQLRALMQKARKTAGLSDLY
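Tsg101 binding domain (10 uM final) was mixed with compound and a FITC-labeled PTAP peptide (50 nM final) in HEPES pH 7.5 buffer with NaCl, Tween 20, EDTA and TCEP; fluorescence polarization was read after 20 min at r.t.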
SW480 rerep – inducers of DNA re-replication in SW480 colon cancer cells; hit rate 1.8% among 340,000; Potency, µM (series often up to 46.1 µM), for inactives: top-dose re-replication activation, actives largely listed as activators; SW480 DNA re-replication, Hoechst DNA content imaging, 48 h; further: % of control where 0% means no effect; nearly all actives have a fitted effect of over 55% in size
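Readout is total intensity of Hoechst-stained nuclei, excited at 405 nm and collected at 500-530 nm. Compound treatment lasted 48 hr at 37 C in 5% CO2 before staining.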
KB-3-1 cytotox – kills parental KB-3-1 adenocarcinoma cells; KB-3-1 viability, CellTiter-Glo ATP luminescence, 72 h; AID 1347075; hit rate 1.4% among 400,000; Potency, µM (series often up to 46.1 µM), actives largely listed as cytotoxic; further: on the % scale 0 is the no-effect control and ±100 the full control effect; nearly all actives have a fitted effect of over 60% in size
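Cytotoxicity in the drug-sensitive parental line KB-3-1 was scored as loss of CellTiter-Glo luminescence following 72 h incubation with compound. Values come from curve fitting of normalized concentration-response data.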
An asterisk follows results filed as active; [ ] = dose if it differs, or a comment. An excerpt weighted towards active compounds, which were near 6.8% of everything screened. Unless noted, the call rests on the fitted dose curve; in most records, active means well fitted curve in the direction sought with a large enough effect; inconclusive means small, poorly fitted or top-dose-only effect, or another doubt; inactive means no such curve, though single readings can be large; an effect the other way counts as inactive or inconclusive. Potency means the concentration at half of the fitted maximal effect.

What do the screens show for `Cc1ccccc1OCC(=O)Nc1ccc2c(c1)Cc1ccccc1-2`?
KB-V1 MDR tox: inactive; MCF10A rerep: 0%; PINK1 modulator: inconclusive; PTAP TSG101 blk: -3%; SW480 rerep: 5%; KB-3-1 cytotox: inactive

How did O=C(Nc1cc(N2CCOCC2)ncn1)c1ccc(F)cc1 do in these assays?
KB-V1 MDR tox: inactive; MCF10A rerep: -4%; PINK1 modulator: 0%; PTAP TSG101 blk: 2%; SW480 rerep: 29%; KB-3-1 cytotox: 16µM*

What do the screens show for `CCN(Cc1ccncc1)C(=S)Nc1ccc(Cl)cc1`?
KB-V1 MDR tox: inconclusive; MCF10A rerep: 2%; PINK1 modulator: 0%; PTAP TSG101 blk: 0%; SW480 rerep: 0%; KB-3-1 cytotox: inactive

Results for O=C(NCc1ccccc1)C1CCCN(S(=O)(=O)c2cccc3nonc23)C1 (stereo not drawn) ?
KB-V1 MDR tox: 18µM*; MCF10A rerep: -63%; PINK1 modulator: 4%; PTAP TSG101 blk: 1%; SW480 rerep: -459%; KB-3-1 cytotox: inactive

Results for COc1ccc(C(=O)c2ccccc2CN2C(=O)c3ccccc3C2=O)cc1 ?
KB-V1 MDR tox: 16µM*; MCF10A rerep: 1%; PINK1 modulator: -3%; PTAP TSG101 blk: -1%; SW480 rerep: 2%; KB-3-1 cytotox: inactive

How did CCC(=O)N1CCc2cc(S(=O)(=O)CCC(=O)N3CCN(c4cccc(C)c4)C(C)C3)ccc21 (stereo not drawn) do in these assays?
KB-V1 MDR tox: inactive; PINK1 modulator: 2%; KB-3-1 cytotox: inactive

How did Nc1nc2ccccc2cc1C(=O)NCc1ccc(Cl)cc1Cl do in these assays?
KB-V1 MDR tox: inactive; PINK1 modulator: 4%; KB-3-1 cytotox: inconclusive

What do the screens show for `Cc1ccc(C(c2nnnn2Cc2ccccc2)N2CCN(Cc3ccccc3)CC2)cc1` (stereo not drawn)?
KB-V1 MDR tox: inactive; MCF10A rerep: 16µM*; PINK1 modulator: -1%; PTAP TSG101 blk: -3%; SW480 rerep: -1%; KB-3-1 cytotox: inconclusive

Results for COc1ccc(-n2nnnc2-c2cnc(N3CCCC3)nc2C(F)(F)F)cc1 ?
KB-V1 MDR tox: 5.2µM*; MCF10A rerep: inconclusive; PINK1 modulator: 5%; PTAP TSG101 blk: 1%; SW480 rerep: -1%; KB-3-1 cytotox: 18µM*

Results for BrC(/C=C\c1ccccc1)=N/Nc1nc(N2CCOCC2)nc(N2CCOCC2)n1 ?
KB-V1 MDR tox: inactive; MCF10A rerep: 10µM*; PINK1 modulator: 0%; PTAP TSG101 blk: -9%; SW480 rerep: inconclusive; KB-3-1 cytotox: inactive

What do the screens show for `COC(=O)c1ccc2c(=O)n(CCc3ccc(S(N)(=O)=O)cc3)c(SCC(=O)C(C)(C)C)nc2c1`?
KB-V1 MDR tox: inactive; PINK1 modulator: 14%; KB-3-1 cytotox: inactive

What do the screens show for `O=C(c1ccc(Cl)cc1)C1C2C(=O)N(c3ccccc3)C(=O)C2C2CCCN21` (stereo not drawn)?
KB-V1 MDR tox: inactive; MCF10A rerep: -10%; PINK1 modulator: 0%; PTAP TSG101 blk: -3%; SW480 rerep: -12%; KB-3-1 cytotox: inactive

Results for O=C(CN1C2=NCCCN2c2ccccc21)c1ccc(Br)s1 ?
KB-V1 MDR tox: 10µM*; MCF10A rerep: -1%; PINK1 modulator: -1%; PTAP TSG101 blk: -1%; SW480 rerep: -2%; KB-3-1 cytotox: inconclusive

How did O=C(/C=C/c1c[nH]c2ccccc12)c1ccccc1 do in these assays?
KB-V1 MDR tox: inactive; MCF10A rerep: inconclusive; PINK1 modulator: -1%; PTAP TSG101 blk: -1%; SW480 rerep: 18µM*; KB-3-1 cytotox: inactive

What do the screens show for `CN(C)Cc1ccccc1-c1nccc(NC2CC2)n1`?
PINK1 modulator: 2%

How did COc1ccccc1NC(=O)Cn1cc(C(=O)c2ccncc2)c(=O)c2cc(C)ccc21 do in these assays?
PINK1 modulator: 4%

How did Cc1ccc(O)c(NC(=O)c2ccc(Br)c(S(=O)(=O)N3CCCCC3)c2)c1 do in these assays?
KB-V1 MDR tox: inconclusive; PINK1 modulator: 40µM*; KB-3-1 cytotox: inactive

How did CCN(CC)c1c2c(c(C#N)c3nc4ccccc4n13)CCC2 do in these assays?
KB-V1 MDR tox: 3.7µM*; MCF10A rerep: 12%; PINK1 modulator: inconclusive; PTAP TSG101 blk: -7%; SW480 rerep: 20%; KB-3-1 cytotox: inactive

Results for CCOC(=O)c1c(C(F)(F)F)cc(-c2ccc(F)cc2)nc1C ?
KB-V1 MDR tox: inactive; MCF10A rerep: -1%; PINK1 modulator: inconclusive; PTAP TSG101 blk: -2%; SW480 rerep: -12%; KB-3-1 cytotox: inactive

What do the screens show for `Cc1ccc(Cn2c(CNC(=O)Cc3cccc([N+](=O)[O-])c3)nc3cccnc32)cc1`?
PINK1 modulator: 0%

How did O=C(Nc1ccccc1C(F)(F)F)c1noc2c1CCCCC2 do in these assays?
KB-V1 MDR tox: inactive; PINK1 modulator: 1%; KB-3-1 cytotox: inactive

Results for CCNc1nc2c(c(=O)n(C)c(=O)n2C)n1CC(O)COc1ccccc1 (stereo not drawn) ?
KB-V1 MDR tox: 5.2µM*; PINK1 modulator: 0%; KB-3-1 cytotox: inconclusive

Results for COc1ccc(C(CCNCc2ccc(F)cc2)c2ccc(F)cc2)cc1 (stereo not drawn) ?
KB-V1 MDR tox: inconclusive; MCF10A rerep: 5.2µM*; PINK1 modulator: -2%; PTAP TSG101 blk: -4%; KB-3-1 cytotox: inconclusive

How did Cc1ccc(/C=N/NC(=O)c2cc(-c3ccc(C)o3)[nH]n2)cc1 do in these assays?
KB-V1 MDR tox: inconclusive; MCF10A rerep: 4.6µM*; PINK1 modulator: 11%; PTAP TSG101 blk: -1%; SW480 rerep: inconclusive; KB-3-1 cytotox: inconclusive

How did C#CCNC(=O)C[C@@H]1C[C@@]2(C(=O)OC)CCCCC=C2N(CCc2ccc(OC)c(OC)c2)C1=O do in these assays?
KB-V1 MDR tox: inconclusive; KB-3-1 cytotox: inactive

Results for COc1ccc(NCc2cc3cc4c(cc3n(CC(=O)Nc3ccc(C)c(C)c3)c2=O)OCO4)cc1 ?
KB-V1 MDR tox: inactive; PINK1 modulator: inconclusive; KB-3-1 cytotox: inconclusive

Results for Cc1ccc(S(=O)(=O)c2nnn3c2nc(NCc2ccc4c(c2)OCO4)c2sccc23)cc1C ?
KB-V1 MDR tox: inactive; PINK1 modulator: 0%; KB-3-1 cytotox: inactive

How did COCCn1c(=N)c(C(=O)NCC2CCCO2)cc2c(=O)n3ccccc3nc21 (stereo not drawn) do in these assays?
KB-V1 MDR tox: inconclusive; PINK1 modulator: 0%; KB-3-1 cytotox: inactive
